From article PMC4336329 (PLoS ONE, 2015)
About 2,200 (0.71%) of roughly 310,000 compounds showed an effect of 50% or more. Effects have a minus sign here. What follows is part of a selection rich in strong results, with near analogues and random picks from the rest.

Molecular target: human ether-à-go-go-related gene (hERG) potassium channel (human, UniProt Q12809)
Test: primary screen, population patch clamp on CHO cells stably expressing hERG; higher = less effect of the substance

Sequence of human ether-à-go-go-related gene (hERG) potassium channel (Q12809 whole entry, looked up): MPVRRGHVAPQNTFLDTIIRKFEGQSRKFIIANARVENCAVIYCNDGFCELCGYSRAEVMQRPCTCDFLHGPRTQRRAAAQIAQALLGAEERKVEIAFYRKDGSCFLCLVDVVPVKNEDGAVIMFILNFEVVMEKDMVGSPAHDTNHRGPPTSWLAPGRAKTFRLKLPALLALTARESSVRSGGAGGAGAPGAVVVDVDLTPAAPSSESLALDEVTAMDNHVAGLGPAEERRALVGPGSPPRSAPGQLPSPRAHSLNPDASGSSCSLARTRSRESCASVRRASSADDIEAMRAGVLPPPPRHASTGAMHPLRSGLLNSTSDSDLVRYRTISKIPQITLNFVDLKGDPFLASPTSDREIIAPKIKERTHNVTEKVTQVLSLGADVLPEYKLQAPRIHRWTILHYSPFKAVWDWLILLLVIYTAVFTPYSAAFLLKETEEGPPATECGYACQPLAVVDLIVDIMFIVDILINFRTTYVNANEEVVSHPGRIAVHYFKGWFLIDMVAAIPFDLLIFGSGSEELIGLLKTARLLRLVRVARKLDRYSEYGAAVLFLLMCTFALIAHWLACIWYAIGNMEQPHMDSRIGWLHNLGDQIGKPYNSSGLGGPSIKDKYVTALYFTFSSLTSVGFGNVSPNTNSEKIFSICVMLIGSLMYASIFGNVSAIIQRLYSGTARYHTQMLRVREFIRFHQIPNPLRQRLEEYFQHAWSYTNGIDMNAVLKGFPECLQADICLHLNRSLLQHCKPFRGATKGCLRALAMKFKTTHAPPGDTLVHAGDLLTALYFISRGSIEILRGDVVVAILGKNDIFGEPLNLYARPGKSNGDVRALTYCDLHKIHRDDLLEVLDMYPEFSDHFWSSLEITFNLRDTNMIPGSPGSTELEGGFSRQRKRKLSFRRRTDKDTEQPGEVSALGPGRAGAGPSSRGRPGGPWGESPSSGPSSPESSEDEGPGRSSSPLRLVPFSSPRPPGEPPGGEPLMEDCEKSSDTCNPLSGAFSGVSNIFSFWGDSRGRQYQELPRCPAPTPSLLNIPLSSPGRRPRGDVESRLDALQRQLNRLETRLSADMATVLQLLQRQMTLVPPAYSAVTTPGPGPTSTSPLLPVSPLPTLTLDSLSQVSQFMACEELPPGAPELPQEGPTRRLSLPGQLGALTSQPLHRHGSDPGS

SMILES	hERG current change (%, negative = inhibition) at 1uM
N=c1c2c(ncn1CCCO)Oc1cc(O)ccc1C2c1ccccc1 (stereo not shown)	0.259%
COc1ccc(N2CCN(c3cc(C)nc4ccc(OC)cc34)CC2)cc1	-31%
Cc1ccc(-c2cc(C(=O)N3CCCc4ccccc43)no2)cc1	-75.5%
COc1ccc(N2C(=O)C(OC(C)=O)C2c2ccc(C)cc2)cc1 (stereo not shown)	7.38%
Cc1ccc(S(=O)(=O)N(CC(O)CN2CCCC2)c2ccccc2)cc1 (stereo not shown)	-44.8%
CCN(CC)c1ccc(NC(=O)c2cc(OC)cc(OC)c2)c(C)c1	-2.35%
O=C(Nc1cccc2ccccc12)/C(=C/c1cccc([N+](=O)[O-])c1)NC(=O)c1cccs1	-37.8%
COc1cccc(CC2(CO)CCCN(Cc3c(C)cc(C)cc3-n3cccn3)C2)c1 (stereo not shown)	-93.1%
Fc1ccc(NC(=S)Nc2ccc(F)c(Cl)c2)cc1Cl	7.52%
COC(=O)c1sc(Nc2ccccc2)nc1C	13.5%
CCN(CC)CCCNC(CC(=O)Nc1cccc([N+](=O)[O-])c1)C(=O)O (stereo not shown)	3.62%
O=C(CN1C(=O)CSc2ccccc21)N1CCc2ccccc21	9.93%
CNc1cccc2c1C(=O)c1ccccc1C2=O	5.62%
CC(NC(=O)c1cc2c(=O)n3ccccc3nc2n(CC2CCCO2)c1=N)c1ccccc1 (stereo not shown)	-72.3%
Cl.O=C(NCCN1CCOCC1)c1ccc(Cl)c(S(=O)(=O)N2CCCCCC2)c1	-10.3%
Cc1nnc(SCc2nnc(-c3ccccc3Br)o2)s1	18.8%
CCC(=O)c1ccc(OCC(O)CN2CCN(C(c3ccccc3)c3ccccc3)CC2)cc1 (stereo not shown)	-51.4%
Oc1ccc(N2CCN(c3ccnc4cc(Cl)ccc34)CC2)cc1	5.36%
Cn1c(CN2CCN(C(=O)c3ccc(F)cc3)CC2)nc2cc([N+](=O)[O-])ccc21	-59.1%
Cn1c(=O)[nH]c(=O)c2c1nc(CN1CCN(Cc3ccccc3)CC1)n2CC(N)=O	6.48%
Cc1ccc(NC(=O)CSc2sc3c(O)cc(=O)[nH]c3c2C#N)c(F)c1	-4.66%
COc1ccc2nc(SCC(=O)Nc3ccc(S(=O)(=O)N4CCCC4)cc3)c(C#N)cc2c1	-3.01%
O=C(NC(=S)Nc1ccccc1Br)c1ccc2c(c1)OCO2	-67.9%
Cc1ccc(N2C(=O)C(CN3CCCCC3)C2c2ccccc2)cc1 (stereo not shown)	-4.6%
CCOc1ccc(CCNC(=O)CCc2nnc3ccc(N4CCOCC4)nn23)cc1OCC	7.73%
CCOC(=O)C(NC(C)=O)(Nc1ccc(S(=O)(=O)Nc2ncccn2)cc1)C(F)(F)F (stereo not shown)	18.1%
O=C(c1nc2ccccn2c1CN1CCCC(OCc2ccccc2)C1)N1CCCC1 (stereo not shown)	-25.7%
COc1ccc(Cl)cc1NC(=O)[C@@]1(CC(=O)O)CC(/C=C/c2ccccc2)=NO1	12.8%
